# Source: PubChem BioAssay (National Center for Advancing Translational Sciences (NCATS))
# PI4K2A block – blocks human PI4K2A kinase activity; AID 1346378; actives 0.13% (n = 420,000); purified PI4K2A, ADP-Glo luminescence, 1 h; stronger effect = lower value; Q9BTU6; activity change, negative = inhibition, % at 76.9 µM; in the data active = activity change below about -50%; inconclusive = mostly about -30% to -49%;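 also: -100% = wells without enzyme as full effect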
#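 PI4K2A activity was measured by ADP-Glo luminescence: enzyme (4 ug/mL stock) and phosphatidylinositol (1.2 mM stock) in Tris pH 7.5/MgCl2/EGTA/Triton X-100 buffer were reacted with ATP (300 microM stock) for one hour at ambient temperature.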
# CtBP-E1A blk – blocks the CtBP interaction with E1A. AlphaScreen GST-E1A/His-CtBP binding, 1536-well; stronger effect = lower value. activity change, % (concentration not given with the values). actives 0.49% (n = 340,000); in the data active = activity change below about -65%; inconclusive = mostly about -30% to -63%
#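 Homogeneous bead-based format: GST-tagged E1A captured on glutathione donor beads, His-tagged CtBP on nickel acceptor beads; compounds precede bead addition by 2 h at 37 °C.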
# RGS4 inh – inhibitors of human regulator of G protein signaling 4 | actives 0.039% (n = 390,000) | Transcreener GDP fluorescence polarization, RGS4-accelerated GTP hydrolysis | P49798 | Potency, µM (doses to about 114 µM), for inactives: at the highest dose activity change, negative = inhibition, hits mostly inhibitors; also: potency is read from the fitted curve at half-maximal effect; nearly all actives have a fitted effect of over 75% in size
# Target sequence (P49798 whole entry, looked up): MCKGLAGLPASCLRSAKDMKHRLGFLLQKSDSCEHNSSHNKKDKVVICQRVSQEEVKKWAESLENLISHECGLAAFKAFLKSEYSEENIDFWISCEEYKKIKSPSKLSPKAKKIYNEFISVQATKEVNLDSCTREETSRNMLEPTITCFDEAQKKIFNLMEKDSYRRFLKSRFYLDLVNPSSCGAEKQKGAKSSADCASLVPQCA
#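 MLSMR compounds (23 nl, pin-transferred) preincubated 10 min at room temperature with a 500nM (2x) first reagent, then RGS4 at 900nM (2x) plus Transcreener GDP mix added; fluorescence polarization (620/688 nm) read before and after 90 min at 30 °C.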
# USP2a block – USP2a (human) protease inhibition. USP2 core, Ub-CHOP2 coupled fluorogenic reporter, 485/531. Potency, µM (titrated, usually from 38.3 µM), for inactives: at the top dose activity change, negative = inhibition, most hits filed as inhibitors. O75604. actives 0.01% (n = 330,000);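 also: potency is read from the fitted curve at half-maximal effect; plate controls were DMSO wells for no effect and full inhibition by NEM control for full effect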
# Target sequence (O75604 whole entry, looked up): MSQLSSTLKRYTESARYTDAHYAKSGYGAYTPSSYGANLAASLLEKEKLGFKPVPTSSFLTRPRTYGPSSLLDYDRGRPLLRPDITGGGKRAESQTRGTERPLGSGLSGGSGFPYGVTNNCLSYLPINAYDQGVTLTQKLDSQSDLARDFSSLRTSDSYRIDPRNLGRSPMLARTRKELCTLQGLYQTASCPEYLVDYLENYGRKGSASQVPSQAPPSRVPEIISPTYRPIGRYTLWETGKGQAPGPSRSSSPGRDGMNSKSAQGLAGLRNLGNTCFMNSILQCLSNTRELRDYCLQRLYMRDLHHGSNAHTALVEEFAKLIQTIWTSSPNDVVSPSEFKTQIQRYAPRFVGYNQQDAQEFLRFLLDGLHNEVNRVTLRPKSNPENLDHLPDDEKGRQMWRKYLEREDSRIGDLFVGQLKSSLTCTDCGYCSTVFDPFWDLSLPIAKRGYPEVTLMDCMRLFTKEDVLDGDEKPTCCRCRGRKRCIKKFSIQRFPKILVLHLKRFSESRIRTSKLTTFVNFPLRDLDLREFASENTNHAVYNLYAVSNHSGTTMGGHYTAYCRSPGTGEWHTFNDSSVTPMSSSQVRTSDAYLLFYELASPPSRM
#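 Deubiquitinase activity read as fluorescence (485/531 nm) after Ub-CHOP2 cleavage activates the enterokinase reporter on its substrate; USP2 core 10nM, Ub-CHOP2 and substrate 25nM each, 30min compound preincubation then 60min RT; data normalized to NEM, curves fitted.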
# Six1-Eya2 blk – blocks human Six1 binding to Eya2; activity change, % (concentration not given with the values); actives 0.56% (n = 360,000); Q15475+O00167; AlphaScreen GST-Six1/His-Eya2 binding, biochemical; stronger effect = lower value; AID 651725; in the data active = activity change below about -65%; inconclusive = mostly about -30% to -63%
#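 Homogeneous AlphaScreen proximity assay pairing GST-Six1 with His-tagged Eya2 (added as 5X mix: 250 nM and 500 nM) in 50 mM Tris pH 8.0, 300 mM NaCl, 1 mM TCEP. Glutathione donor and nickel acceptor beads; 1 h, 37 °C, dark.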
# Eya2 phos inh – blocks the phosphatase activity of human Eya2; O00167; actives 0.006% (n = 330,000); Potency, µM (highest dose often 76.9 µM), without a hit: at the highest dose activity, negative = inhibition, actives largely listed as inhibitors; AID 488837; recombinant Eya2, OMFP fluorescence dephosphorylation (OMFP is methylfluorescein phosphate); also: potency is read from the fitted curve at half-maximal effect
#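 Eya2 (0.2 uM) preincubated 10 min at ambient with compound, then OMFP substrate added at 50 uM; 10 min reaction in 50 mM HEPES pH 7.5, 50 mM NaCl, 5 uM MgCl2, 0.05% BSA, 1 mM DTT. Fluorescence read at Ex 485/Em 525 nm.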
# Numbers without * were called inactive; ? = inconclusive; . = no result given; ! = not confirmed by another sample; [ ] = dose if it differs, or a comment. Only some compounds are listed: those with a hit (about 0.72% of all), similar ones and a draw of the others. Unless noted, calls follow the shape of the dose curve; as a rule, active = well fitted curve in the direction sought with a large enough effect; inconclusive = small, poorly fitted or top-dose-only effect, or another doubt; inactive = no such curve, though single readings can be large; an effect the other way counts as inactive or inconclusive. Unless noted, % is scaled to controls: 0 for no effect and ±100 for the full control effect.
SMILES,PI4K2A block,CtBP-E1A blk,RGS4 inh,USP2a block,Six1-Eya2 blk,Eya2 phos inh
O=C(O)C1OC1(c1ccccc1Cl)c1ccccc1Cl (stereo unspecified),-6.4,8.7,?,.,3.2,.
COc1cccc(CNC(=O)c2cc3c(C)nc4ccccc4c3o2)c1,1.5,-65.6*,-3.3%,-2.4%,?,13.2%
COc1ccc(S(=O)(=O)N2CCN(c3nc(-c4cccs4)nc4ccccc34)CC2)cc1,.,.,7.4%,.,.,.
O=C(CN1CC(=O)Oc2ccccc21)OCC(=O)c1ccccc1,-2.1,-92.1*,-18.0%,3.4%,-90.8*,-13.9%
COc1ccc(-c2nc3ccccc3n3c(-c4cccc(C)c4)c4c(=O)n(C)c(=O)n(C)c4c23)cc1OC,-0.8,.,4.3%,.,.,.
Cc1ccccc1N=Nc1ccc(O)c2ncccc12,-2.8,-25.9,7.7%,-0.9%,?,10.8%
CCOc1cccc(/C=N/NC(=S)Nc2cc(S(=O)(=O)N3CCOCC3)ccc2N2CCOCC2)c1O,3.2,-96.5*,16.8%,-12.2%,-86.6*,-0.7%
C(=N\Nc1nc2ccccc2[nH]1)/c1ccccn1,?,.,4.6%,6.6%,?,0.8%
N[C@]1(C(=O)O)CCc2cc(P(=O)(O)O)ccc21,.,.,212.2%[56.9 µM],.,.,.
O=C(Nc1nc2ccccc2s1)c1ccc([N+](=O)[O-])o1,-3.3,.,-2.1%,1.4%,-3.5,-1.3%
Cc1cccc(-n2cnc(C(=O)NNC(=S)Nc3ccc(Cl)cc3)c2)n1,-0.4,-88.4*,?,-8.1%,-90.5*,-13.4%
C[C@](N)(Cc1ccc(O)c(O)c1)C(=O)O,?,1.8,26.7µM*!,?,-27.7,1.5%
COc1cc(SC#N)ccc1N=Cc1c(C)[nH]n(-c2cccc3ccccc23)c1=O,-52.6*,?,?,-2.4%,?,-0.1%
CCn1nnc2cc(C(=O)Nc3cccc(Cl)c3C)ccc21,3.0,.,-5.2%,.,.,.
Cc1ccc2nc(-c3ccccc3)cn2c1,-69.7*,-2.1,-8.3%,1.0%,0.5,24.3%
CN(C)c1cccc2c1C(=O)c1ccccc1C2=O,-13.4,-85.1*,17.0%,1.1%,-85.7*,-11.9%
CCCS(=O)(=O)c1ncc(Cl)c(C(=O)Nc2ccc(S(=O)(=O)Nc3ncccn3)cc2)n1,-22.0,-76.6*,-35.0%,2.0%,-83.2*,3.9%
O=C(N/N=C/c1cn(-c2cccs2)nc1-c1ccccc1)c1ccccc1O,-3.2,-76.1*,-1.8%,-19.6%,-77.5*,7.3%
COc1cc(NS(=O)(=O)c2ccc(Nc3nc(-c4ccccn4)cs3)cc2)nc(OC)n1,0.3,-76.1*,3.4%,-0.8%,-79.5*,3.3%
NC(=S)N/N=C/c1ccccc1O,5.7,-68.1*,-7.8%,4.9%,-87.5*,2.5%
Nc1ccc2ccccc2c1N=Nc1ccccc1,-5.9,-76.8*,-1.1%,.,-76.0*,.
CN(CCO)c1nc(N)c2c(N)nc3c(c2c1C#N)CC(=O)N3C1CCCC1,.,.,.,2.0%,.,-1.6%
Cc1cc(C)c(S(=O)(=O)/N=C2/C=C(SCC(=O)O)C(=O)c3ccccc32)cc1C,-53.0*,-21.9,?,-0.5%,-22.0,-8.7%
COc1cnc(-c2ccccn2)nc1Sc1ccc(F)cc1,-5.4,-72.5*,17.8%,0.0%,?,0.6%
O=C(O)c1ccccc1NC(c1ccccc1)c1ccc2cccnc2c1O (stereo unspecified),-3.4,-20.3,?,.,-84.4*,.
SMILES,PI4K2A block,CtBP-E1A blk,RGS4 inh,USP2a block,Six1-Eya2 blk,Eya2 phos inh
COc1ccccc1NC(=O)CSc1nn2c(=O)c(C)nnc2s1,-2.1,-81.5*,14.0%,3.3%,?,4.5%
COc1ccccc1NC(=O)CSc1ccc2nnc(-c3cccnc3)n2n1,-3.8,-76.9*,-12.0%,1.7%,-70.2*,-10.8%
COc1cc(NC(=O)C2CCCN(S(=O)(=O)c3ccc(C)cc3)C2)cc(OC)c1 (stereo unspecified),-1.0,.,.,.,.,.
O=C(O)c1ccc2cccnc2c1O,1.8,-15.7,8.1%,-0.7%,-16.4,12.4%
Cc1cc(C)cc(N(C)S(=O)(=O)c2nnc(NC(=O)COc3ccc(C)c(C)c3)s2)c1,-0.8,.,22.6%,.,.,.
O=C(Oc1c(CN2CCOCC2)cc(Cl)c2cccnc12)c1ccccc1,-7.9,-78.3*,-17.3%,-1.1%,?,9.6%
COc1cccc(CNC(=O)c2c[nH]n3c(=O)c(Cl)c(C)nc23)c1,4.5,-75.8*,-1.7%,-0.1%,-83.7*,-2.9%
Cc1ccc2c(c1)N(C(=O)CCC(=O)NC1CCN(Cc3ccccc3)CC1)CC(C)O2 (stereo unspecified),-2.7,-0.5,12.5%,3.0%,1.2,-1.0%
CCc1nnc(N/N=C/c2cc(Br)c(O)cc2O)n1N,?,-91.1*,-38.1%,1.5%,-80.0*,5.1%
CCn1cc(C(=O)O)c(=O)c2cc(F)c(N3CCN(C(=O)Nc4ccccc4)CC3)cc21,-7.3,3.7,-4.8%,0.7%,-6.7,17.1%
Cc1ccccc1NC(=S)N(CCN(C)C)C(C)c1ccccn1 (stereo unspecified),5.5,-71.9*,-14.9%,4.3%,-65.1*,20.2%
Cc1ccc(/C=C2\SC(=S)N(/N=C/c3cc([N+](=O)[O-])ccc3O)C2=O)o1,-17.9,-92.6*,?,?,-88.9*,6.4%
COc1cc(OC)cc(C(=O)Oc2c(CN3CCOCC3)cc(Cl)c3cccnc23)c1,-11.9,?,-9.7%,3.0%,?,4.2%
COc1cc(/C=N/NC(=O)CNC(=O)c2ccncc2)ccc1O,10.3,-0.9,-12.1%,-0.8%,-0.1,6.5%
CC(CC1c2ccccc2CCc2ccccc21)CN(C)C (stereo unspecified),0.2,.,.,.,.,.
Cc1ccc(CNC(=O)C2CCCN(S(=O)(=O)c3ccc4c(ccn4C)c3)C2)cc1 (stereo unspecified),1.2,.,-16.0%,.,.,.
COc1ccccc1N=Cc1c(C)[nH]n(-c2ccc(C)cc2C)c1=O,3.4,1.8,2.3%,-0.7%,-21.7,4.1%
COc1ccc(CNC(=O)c2cc3c(C)nc4ccccc4c3o2)c(OC)c1,-2.4,-29.3,-28.8%,-0.4%,?,12.2%
O=C(c1ccco1)N1CCN(C(=O)c2cc(-c3ccccn3)nc3ccc(Cl)cc23)CC1,-3.5,-91.9*,2.0%[11.4 µM],1.3%,-86.6*,-16.5%
COc1cccc(N=Nc2c(N)[nH][nH]c2=O)c1,-8.1,-15.2,-27.5%,3.9%,-16.2,-7.6%
COc1ccc(CNC(=O)CCS(=O)(=O)c2ccc3c(c2)CCN3C(C)=O)cc1,1.5,6.7,6.3%[11.4 µM],-0.6%,-91.8*,12.6%
Cc1ccccc1-c1noc(CCC(=O)Nc2cccc(C)c2C)n1,-4.4,.,7.7%,.,.,.
C/C(=N\NC(=O)COc1ccccc1-c1ccccc1)c1ccccn1,5.6,-25.0,11.5%,-1.5%,-65.4*,2.4%
CCOc1cc2sc(N3CCC(C(=O)Nc4ccc(C(C)C)cc4)CC3)nc2cc1Br,-1.2,.,26.0%,.,.,.
CC(=O)c1ccc(-c2ccc(C(=O)Nc3nc(-c4ccccn4)cs3)o2)cc1,-19.1,-78.8*,-25.1%,1.1%,-69.5*,-15.6%
COC(=O)N/N=C\c1ccc(OC(=O)c2ccco2)cc1,-1.8,3.8,22.1%,-0.5%,-10.2,10.3%
